Measurements: PubChem BioAssay (EPA / NIEHS)
Activity calls are given as the source filed them. Rule for the calls: active = hit-call score of the fitted dose curve at least 0.9, where 1 is the maximum; inactive = score below 0.9.

Read-out: Lipoprotein lipase (LPL), LPL (gene 4023)
Test: LTEA_HepaRG_LPL: Life Technologies and Expression Analysis (LTEA) Assay for Lipoprotein lipase (LPL) using HepaRG (AID 2283515)
Settings: mRNA level, 48 h; actives raise or lower the signal
Procedure: LTEA_HepaRG is a cell based, multiplexed-readout assay that uses HepaRG, a human liver cell line, with measurements taken at 48 hours after chemical dosing on a 96-well plate.LTEA_HepaRG_LPL is one of 102 assay component(s) measured in the LTEA HepaRG cell culture assay. It is a marker of Steatosis.Data from the assay component LTEA_HepaRG_LPL was analyzed into 1 endpoint. This assay endpoint, LTEA_HepaRG_LPL, was analyzed with bidirectional fitting relative to DMSO as the negative control and baseline of activity. Using a type of inducible reporter, measures of mRNA induction for gain or loss-of-signal activity can be used to understand regulation of transcription factor activity. To generalize the intended target to other relatable targets, this assay endpoint is annotated to the esterase intended target family, where the subfamily is lipase.
A total of 1060 chemcials from the ToxCast library were tested in eight-point concentration-response experiments. Cell culture and cytotoxicity assays were conducted at Thermo Fisher Scientific's Custom Services facility (Madison, WI). A single lot of human HepaRG cells (Thermo Fisher Scientific, Frederick, MD) was used for the cell culture experiments. 96-well format collagen type I coated plates of human HepaRG cells were prepared using established methods. Briefly, cryopreserved HepaRG cells were thawed, plated at a density of approximately 100,000 cells/well in HepaRG Thaw, Plate, and General Purpose media (HPRG770, Thermo Fisher Scientific), and incubated for 48 hours. 0.5% DMSO was selected as vehicle control to balance the requisite need of DMSO in HepaRG cultures to maintain differentiation (for example, baseline metabolism, proportions of hepatocytes vs. cholangiocytes), while enabling further hepatic receptor pathway activation (for example, PXR and CAR) in response to chemical exposure. 48 hours after plating, the culture medium was replaced with HepaRG Serum-Free Incudtion Media. Cells were exposed to each test chemical in duplicate and maintained in CO2 incubators for another 48 hours. Chemical plates were thawed to room temperature and 200x concentrations of treatment groups were prepared. 8-point conentration-reponse curves were made with the highest exposure at 100 uM, followed by half-log dilutions, all in 0.5% DMSO. Each test plate contained variouse controls, induction positive controls (1mM phenobarbital), cytotoxicity positive controls ([…] aflatoxin B1), vehicle controls (0.5% DMSO), and total lysis controls (0.5% DMSO). Cell morphology images were taken using an Essen IncuCyte FLR automated microscope, with six 96-well plates imaged in about 24 minutes. Images were captured and exported and JPEG files. Spent culture media was transfered to black-well plates for the LDH assay, and remaining media was sorted at -80 C for later use. Cells were treated with RLT buffer and frozen until shipped for gene expression analysis. Total RNA was isolated from the cell suspension in 75 uL of Buffer RLT (Qiagen, Germantown, MD 20874) by Quintiles/Expression Analysis (Durham, NC) using a custom isolation procedure. Total RNA from each plate well was transferred to a preamplification plate. Fluidigm's 96.96 Dynamic ArrayTM (Fluidigm, Amsterdam, the Netherlands) technology was used for gene expression analyses by quantitative reverse transcription polymerase chain reaction (qRT-PCR, performed by Quintiles/Expression Analysis, Durham, NC)89. Standard TaqManTM Assays (Applied Biosystems/ThermoFisher Scientific, Foster City, CA) were used to assess the expression of 93 genes selected based on their selectivity and sensitivity to important hepatic receptors known to be modulated by environmental chemicals; importance in human hepatocyte functionality; and hepatotoxicity. […]

SMILES | outcome | AC50
c1ccc2n[nH]nc2c1 | inactive | –
CC/C(=C(/CC)c1ccc(O)cc1)c1ccc(O)cc1 | – | 83.9 µM (active)
O=C1CCC(C2CCCCC2)CC1 | inactive | –
CO[C@H]1/C=C/O[C@@]2(C)Oc3c(C)c(O)c4c(O)c(c(/C=N/N5CCN(C)CC5)c(O)c4c3C2=O)NC(=O)/C(C)=C\C=C\[C@H](C)[C@H](O)[C@@H](C)[C@@H](O)[C@@H](C)[C@H](OC(C)=O)[C@@H]1C | inactive | –
CCCCCCCCN(C)CCCCCCCC | inactive | –
c1ccc(C[n+]2cccc3ccccc32)cc1 | – | 32.8 µM (active)
CC(C)(C)c1cc(/C=C2\SC(N)=NC2=O)cc(C(C)(C)C)c1O | inactive | –
Cc1oc2c(NC(=O)c3c(Cl)cccc3Cl)cccc2c1C(C)(C)O | – | 14 µM (active)
CCCCCCCC[Si](OCC)(OCC)OCC | inactive | –
CCCCCCCCCCCO | inactive | –
COc1cc(C(=O)NC2CCN(C)CC2)ccc1Nc1ncc2c(n1)N(C1CCCC1)CC(F)(F)C(=O)N2C | – | 14 µM (active)
OC12N=C(c3ccccc3)SC1Cc1cc(Cl)ccc12 (stereo not given) | – | 1.52 µM (active)
CCCOC(=O)c1cc(O)c(O)c(O)c1 | inactive | –
Cc1ccc(C(C)C)cc1 | inactive | –
Oc1ccccc1 | inactive | –
CCCC(=O)OCCC(C)C | inactive | –
Cc1cn([C@H]2C[C@H](N=[N+]=[N-])[C@@H](CO)O2)c(=O)[nH]c1=O | inactive | –
CC(=O)N1CCN(c2ccc(OC[C@H]3CO[C@](Cn4ccnc4)(c4ccc(Cl)cc4Cl)O3)cc2)CC1 | – | 86.3 µM (active)
C[C@]12CC[C@@H]3c4ccc(O)cc4CC[C@H]3[C@@H]1CC[C@H]2O | inactive | –
CC1=CC(=O)/C(=C(/C)O)C(=O)O1 | inactive | –

SMILES | outcome | AC50
O=C(OCCCCCCOC(=O)c1ccccc1)c1ccccc1 | inactive | –
CC(O)CC(C)(C)O (stereo not given) | inactive | –
CC[C@H](NC(=O)c1cc(F)ccc1NS(=O)(=O)c1cccc2cccnc12)c1ccccc1 | inactive | –
Cc1ccc2oc(CN(Cc3ccccc3)C(=O)Nc3c(F)cc(F)cc3F)c(-c3ccc(Cl)cc3)c2c1 | – | 56.4 µM (active)
Clc1cc(Cl)c2c(c1)N=C1CCCCCN1C2 | inactive | –
Cc1cc(F)ccc1-c1cc(N2CC[C@@H](O)[C@H]2CO)ncc1N(C)C(=O)C(C)(C)c1cc(C(F)(F)F)cc(C(F)(F)F)c1 | – | 48.8 µM (active)
CCCCOC(=O)CC(CC(=O)OCCCC)(OC(C)=O)C(=O)OCCCC | inactive | –
O=CCCCC=O | inactive | –
CN(C[C@@H](CC[N+]12CCC(C3CCCCC3)(CC1)CC2)c1ccc(Cl)c(Cl)c1)C(=O)c1cc(C(F)(F)F)cc(C(F)(F)F)c1 | – | 36 µM (active)
CN(C)c1ccc(C(=C2C=CC(=[N+](C)C)C=C2)c2ccc(N(C)C)cc2)cc1 | – | 36 µM (active)
COCC(C)OCC(C)OCC(C)O (stereo not given) | inactive | –
CC[C@@H]1C[C@H](N(Cc2cc(C(F)(F)F)cc(C(F)(F)F)c2)C(C)=O)c2cc(C(F)(F)F)ccc2N1C(=O)OC(C)C | inactive | –
Cc1ncc(CO)c(CO)c1O | inactive | –
CN(C)C(=O)C1(N2CCCCC2)CCN(CC[C@@]2(c3ccc(Cl)c(Cl)c3)CN(C(=O)c3ccccc3)CCO2)CC1 | – | 24.8 µM (active)
NC(=O)c1nc(-c2cccc(-c3cc(F)ccc3OCC(F)(F)C(F)(F)F)c2)n[nH]1 | inactive | –
O=C1c2ccccc2C(=O)N1CCc1noc(-c2ccc(CN3CCCCCC3)s2)n1 | – | 20.7 µM (active)
CCN(CC)C(=O)c1cc(S(=O)(=O)Cc2ccccc2)c(N2CCC(c3ccccc3)CC2)cc1N(CC)CCN(C)C | – | 31.6 µM (active)
COc1ccc2cc(S(=O)(=O)N[C@H](CC(=O)N[C@H](Cc3ccc(CN4[C@H](C)CCC[C@@H]4C)cc3)C(=O)N(C)C(C)C)c3ccc4c(c3)OCO4)ccc2c1 | – | 24.1 µM (active)
CCCCCc1ccc(N)cc1 | inactive | –
Oc1ccc2ccccc2c1 | inactive | –
